D3 ag – qHTS of D3 Dopamine Receptor Agonist: qHTS | max activation, % | hit rate 0.58% among 410,000 | D(3) dopamine receptor (Homo sapiens), P35462 | D3R DiscoveRx beta-arrestin cells, luminescence, 90 min; in the data active means max activation above about 30%; further: 0% is about no effect
Target sequence (P35462 whole entry, looked up): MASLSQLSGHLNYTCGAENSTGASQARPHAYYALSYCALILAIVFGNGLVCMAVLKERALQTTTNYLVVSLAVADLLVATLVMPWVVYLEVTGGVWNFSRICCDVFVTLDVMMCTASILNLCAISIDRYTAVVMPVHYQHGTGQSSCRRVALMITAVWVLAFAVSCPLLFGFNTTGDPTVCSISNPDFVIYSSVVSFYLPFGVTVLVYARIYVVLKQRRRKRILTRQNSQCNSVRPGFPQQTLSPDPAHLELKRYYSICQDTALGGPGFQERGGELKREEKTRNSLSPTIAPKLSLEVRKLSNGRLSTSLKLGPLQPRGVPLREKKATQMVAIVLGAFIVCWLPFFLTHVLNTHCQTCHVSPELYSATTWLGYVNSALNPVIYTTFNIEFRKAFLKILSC
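Agonist-mode cell screen: cells plated at 1500/well and incubated overnight at 37 °C, then exposed to library compounds for 90 min at 37 °C. Detection reagent was added for 30–60 min at room temperature, and luminescence was read.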
Glioma ERSR ind – qHTS for Inducers of the Endoplasmic Reticulum Stress Response (ERSR) in Human Glioma: qHTS; U87-MG GRP78 promoter luciferase reporter, 16 h; Potency, µM, for the others: top-dose activation, usual class: activators; hit rate 0.02% among 420,000; AID 602332, 2012; further: potency means the concentration at half of the fitted maximal effect; series mostly up to about 76 µM; % of control where 0% means no effect; nearly all actives have a fitted effect of over 35% in size
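Stably transfected U87-MG glioma cells carrying a GRP78-based luciferase sensor; 16 h compound incubation. Luminescence end-point read 10 min after Bright-Glo addition at room temperature.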
Nrf2 ARE act – qHTS of Nrf2 Activators. AREc32 ARE-luciferase reporter (MCF7-derived line), luminescence, 24 h. AID 624171, 2012. hit rate 0.31% among 410,000. Potency, µM (top dose mostly 46.1 µM), without a hit: at the highest dose activation, most hits filed as activators; further: potency means the concentration at half of the fitted maximal effect; % of control where 0% means no effect; nearly all actives have a fitted effect of over 65% in size
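Cells of the AREc32 ARE-luciferase line are plated in OPTI-MEM containing 5% FBS and left overnight at 37 deg C. Compounds are pinned in, incubation continues 24 hr, and firefly luciferase signal is then measured.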
D3 antag – qHTS of D3 Dopamine Receptor Antagonist: qHTS | max response, negative = inhibition, % | D(3) dopamine receptor (Homo sapiens), P35462 | D3R cells, DiscoveRx beta-arrestin luminescence, antagonist mode; active compounds read low | AID 652054, 2013 | hit rate 2.5% among 360,000; in the data active means max response below about -50%; inconclusive means no clear call, values can overlap the other calls; further: on the % scale 0 is the no-effect control and ±100 the full control effect
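Cells plated overnight at 1500 cells/well, then exposed to library compounds with dopamine controls for 90 minutes at 37 degrees C. DiscoveRx reagent added for 30–60 minutes at room temperature; luminescence read, quantitative HTS format.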
* = called active by the depositor; u = inconclusive; x = no result shown. Sampled rows, rich in hits. Any-hit rate of the full collection: about 3%. Unless noted, the call rests on the fitted dose curve; in most records, active means well fitted curve in the direction sought with a large enough effect; inconclusive means small, poorly fitted or top-dose-only effect, or another doubt; inactive means no such curve, though single readings can be large; an effect the other way counts as inactive or inconclusive.

SMILES	D3 ag	Glioma ERSR ind	Nrf2 ARE act	D3 antag
CSCC[C@H](NC(=O)[C@H](CCC(N)=O)NC(=O)[C@H](CCCCN)NC(=O)[C@H](CCCNC(=N)N)NC(=O)[C@H](Cc1ccc(O)cc1)NC(=O)[C@H](CCCNC(=N)N)NC(=O)[C@H](CO)NC(=O)[C@H](Cc1ccc(O)cc1)NC(=O)[C@H](CO)NC(=O)[C@H](CC(=O)O)NC(=O)[C@@H](NC(=O)[C@@H](N)Cc1ccccc1)[C@@H](C)O)C(=O)N[C@@H](C)C(=O)N[C@H](C(=O)N[C@@H](CCCCN)C(=O)N[C@@H](CCCCN)C(=O)N[C@@H](Cc1ccc(O)cc1)C(=O)N[C@@H](CC(C)C)C(=O)N[C@@H](C)C(=O)N[C@@H](C)C(=O)N[C@H](C(=O)N[C@@H](CC(C)C)C(=O)NCC(=O)N[C@@H](CCCCN)C(=O)N[C@@H](CCCNC(=N)N)C(=O)N[C@@H](Cc1ccc(O)cc1)C(=O)N[C@@H](CCCCN)C(=O)N[C@@H](CCC(N)=O)C(=O)N[C@@H](CCCNC(=N)N)C(=O)N[C@H](C(=O)N[C@@H](CCCCN)C(=O)N[C@@H](CC(N)=O)C(=O)N[C@@H](CCCCN)C(N)=O)C(C)C)C(C)C)C(C)C	x	-5.1%	x	x
COC(=O)C1=CN(c2ccc(OC)cc2)C=C(C(=O)OC)C1c1ccc(C)c([N+](=O)[O-])c1	-2.8	-3.6%	-0.6%	-10.5
C[C@H](CO)N1C[C@H](C)[C@@H](CN(C)C(=O)NC2CCCCC2)Oc2c(NS(=O)(=O)c3ccc(F)cc3)cccc2C1=O	30.7*	-1.7%	1.6%	-11.5
CCCCNC(=O)Cn1cnc([N+](=O)[O-])n1	0.5	0.4%	-0.7%	-1.3
COc1ccc(C(=O)CSc2nnc(-c3ccco3)n2CC2CCCO2)cc1 (configuration not stated)	-2.0	0.1%	-0.3%	-3.7
COc1ccccc1N1CCN(CCCCN2C(=O)c3ccccc3C2=O)CC1	-6.8	-0.3%	-1.2%	-107.3*
Brc1cc(Br)c[n+](CCc2ccccc2)c1	x	-3.1%	x	x
O=C1c2cccnc2C(=O)N1Cc1ccco1	-1.2	-2.7%	-0.3%	9.5
Cc1ccc2[nH]c3c(c2c1)CNCC3	-21.6	0.9%	0.2%	-57.6*
CC(O)(COc1ccccc1)c1ccc2c(c1)CN(Cc1cccn1-c1ccccn1)CCO2 (configuration not stated)	x	-3.4%	x	x
Cc1ccc(C)c(NC(=O)C2(C)CCCN2C(=O)C(C)C)c1 (configuration not stated)	10.1	-1.9%	0.2%	9.1
Cc1[nH][nH]c(=O)c1C(c1ccc(O)c([N+](=O)[O-])c1)c1c(C)[nH][nH]c1=O	-4.0	1.3%	2.1%	-4.8
Clc1ccc(N2CCN(Cc3c[nH]c4ncccc34)CC2)cc1	x	-6.0%	3.5%	-77.6*
COc1ccc(CCn2c(SCCN3CCCCC3)nc3ccccc3c2=O)cc1OC	-2.6	3.2%	-3.6%	-102.9*
COc1ccc(-c2oc3ccc(N4CCOCC4)cc3c2C#CC2(O)CCCCC2)cc1	84.4*	3.2%	-0.2%	89.9
CCN(CC)S(=O)(=O)c1ccc(F)c(C(=O)NCCC(C)C)c1	36.5*	-3.9%	0.4%	12.9
CC(=O)Nc1ccc(C(=O)CSc2cc(C)c3cccc(C)c3n2)cc1	41.3*	-1.6%	2.4%	13.6
Cc1ccc(C(=O)Nc2nc3ccccc3n2CCN2CCCC2)cc1	-24.8	-1.0%	9.5%	-60.6*
CC(C)c1ccc(NC(=O)C(c2ccc3c(c2)OCO3)N2CCN(C(=O)c3ccco3)CC2)cc1 (configuration not stated)	0.7	2.6%	4.5%	-21.7
CC1CN(C(=O)COC(=O)c2cncc(Br)c2)CC(C)O1 (configuration not stated)	1.3	-1.0%	1.3%	-54.2*
Cc1ccccc1N1CCN(Cc2c(C#N)c3ccccc3n2C)CC1	-17.9	-1.5%	-0.3%	-56.5*
CC(C)C(=O)Nc1cccc(-c2cnc3ccccc3n2)c1	4.8	1.5%	2.0%	3.8
O=C(Nc1nc2ccccc2n1CCN1CCCC1)C1CCCCC1	0.6	-5.7%	2.5%	-81.6*
CCOC(=O)CCC(=O)OC1C(OC2C(C)C(OC3CC(C)(OC)C(O)C(C)O3)C(C)C(=O)OC(CC)C(C)(O)C(O)C(C)C(=O)C(C)CC2(C)O)OC(C)CC1N(C)C (configuration not stated)	x	-2.5%	x	x
Cc1cccc(C(=O)NNc2ncnc3c2cnn3-c2ccc(C)cc2C)c1	-16.1	-1.9%	6.9%	x
SMILES	D3 ag	Glioma ERSR ind	Nrf2 ARE act	D3 antag
C[C@@H]1CN(Cc2ccc3c(c2)CN(Cc2cccc4c2OCO4)CCO3)C[C@H](C)O1	x	-3.4%	x	x
O=[N+]([O-])c1ccc(/C=C/c2ccc3cccc(O)c3n2)cc1	-5.3	6.9%	u	3.8
COc1ccc(OC)c(-n2nnnc2SCC(=O)Nc2ccc(C(=O)N3CCCCC3)cc2)c1	32.9*	1.8%	2.3%	6.5
COc1cccc(C(=O)CC(=O)C(=O)Nc2ccc(C)cc2Cl)c1	9.3	-3.8%	0.0%	5.5
COc1ccc([N+](=O)[O-])cc1NC(=O)C(C)N1CCCC1 (configuration not stated)	-22.7	-2.1%	5.2%	-62.3*
Cn1nnnc1SCC1=C(C(=O)O)N2C(=O)[C@@H](NC(=O)[C@H](OC=O)c3ccccc3)[C@H]2SC1	3.9	-3.1%	x	x
CCOc1cc(/C=C2\N=C(SC(C)C(N)=O)N(c3ccc(OC(F)F)cc3)C2=O)ccc1O (configuration not stated)	-13.0	-7.2%	3.1%	-56.5*
CCc1ccc(/C=C2/C(=O)N(c3ccccc3)C(=S)N2CC(=O)OC)s1	3.2	-10.8%	-0.2%	-5.3
Cc1ccccc1C(=O)N1CC/C(=N/OS(=O)(=O)O)c2ccc(Cl)cc21	x	-3.6%	x	x
CC1=NC(=O)C(N=Nc2ccccc2C(=O)O)N1c1ccccc1 (configuration not stated)	31.5*	6.3%	0.1%	51.4
Cc1nc2nc(C)n(CCN3CCOCC3)c(=O)c2c(-c2cccc([N+](=O)[O-])c2)c1C(=O)CCCCCCCCCCN1CCC(c2ccccc2)(c2ccccc2)CC1	-5.6	-13.9%	-2.8%	-92.7*
CCN1Cc2cccc(C(=O)Nc3ccc(F)cc3)c2C1=O	-4.7	-0.4%	-0.3%	x
Fc1ccc(-c2nn(-c3ccc(Cl)cc3)c3c2cnc2ccc(F)cc23)cc1	3.5	-3.8%	-1.2%	x
c1ccc(-n2ncc3c(NCc4ccco4)ncnc32)cc1	-7.7	0.8%	4.1%	15.4
Cc1ccc(C)c(N2CCN(CC(=O)Nc3ccc([N+](=O)[O-])cc3C(=O)Nc3ccccc3F)CC2)c1	50.3*	-2.5%	2.8%	17.4
CC[C@H](C)[C@H]1CNC(=S)N1CC1CCN(CCCCc2ccccc2)CC1	-44.5	-1.6%	0.9%	-64.6*
C=CCc1ccccc1OCC(O)CN1CCN(c2ccc(OC)cc2)CC1 (configuration not stated)	-4.2	-0.2%	0.5%	-82.0*
COc1cc(O)c(C(CCN2CCCC(C)C2)c2ccc(N(C)C)cc2)c(OC)c1 (configuration not stated)	-25.3	-2.5%	0.0%	-29.8
O=S(=O)(Nc1cccnc1)c1cccc(C(F)(F)F)c1	-8.6	-3.0%	-1.0%	-12.3
CCN=c1scc(C)n1/N=C/c1ccsc1	3.9	-0.4%	7.08µM*	-1.7
Fc1ccc2cc(-c3ccsc3)ncc2c1	-2.4	6.4%	8.91µM*	7.2
Cc1c(C(=O)NCc2ccccc2Cl)sc2ncnc(NCC3CCCO3)c12 (configuration not stated)	x	-6.6%	x	x
CCOc1ccccc1C(=O)NC1CC2CCCC(C1)N2C1CC1 (configuration not stated)	-4.4	-2.3%	-0.7%	-24.5
C(=C\c1ccnc2ccccc12)/c1ccc2ccccc2n1	x	-4.4%	x	x
S=C(NCc1ccco1)NCc1ccco1	8.8	-3.6%	0.3%	4.7
COc1cc(C(c2sc3nc(C)nn3c2O)N2CCC3(CC2)OCCO3)cc(OC)c1OC (configuration not stated)	1.6	-2.3%	0.6%	-50.7*
